This note sets out measurements from article PMC13494018.

Sequences and labels used below:
B1: design_598_15ab41e9-cad4-4381-8935-81f74b313fe8_2180_dldesign_0_cycle1_af2pred (protein)
chain: AEAAEKAAAKAVINEAYDLLGSSTAEEALKYAEEKAKEAKAAGKKIVADAAEKTAKVLKRIAEDEKEAKK
B2: design_598_15ab41e9-cad4-4381-8935-81f74b313fe8_1969_dldesign_0_cycle1_af2pred (protein)
chain: AAAAAKKAQAKKLVGLGLFYYLDYLAGGPESSKEKGDAYYAAAAALDPATAAEAKAKADKIAARFKKDVEEAKK
B3: design_598_15ab41e9-cad4-4381-8935-81f74b313fe8_1677_dldesign_0_cycle1_af2pred (protein)
chain: DVAALIAKAAALVDDPSKAAEALKYLVAAREKALSEGDAAALKQIAAVAAEGAKKAPPEYAKGFKLLANTAKSIAEDLEK
B4: design_598_15ab41e9-cad4-4381-8935-81f74b313fe8_1784_dldesign_0_cycle1_af2pred (protein)
chain: ADEEGKKLVKEKLEEAKKALEKAKAGDKKEALDAASTATRNAHKIEAFAKAVPVSEEVVKLAKEAVKELEKYEEKAAKLLAK
B5: design_598_15ab41e9-cad4-4381-8935-81f74b313fe8_1538_dldesign_0_cycle1_af2pred (protein)
chain: KEEAKKKVEEARKLVEEAKKLIEKGEYEKGLKLAEEAAELAHKTSVKYGAGEAEKVYKEASKVISLAWAKLAEAKK
B6: design_598_15ab41e9-cad4-4381-8935-81f74b313fe8_2338_dldesign_0_cycle1_af2pred (protein)
chain: AEEKAKELYAKGEKLYKEGLKADKETGKEYFTKAAEYFKAAAEEFKKAGNVVGAGYAESKAERAKEAAELL
B7: design_598_15ab41e9-cad4-4381-8935-81f74b313fe8_1648_dldesign_0_cycle1_af2pred (protein)
chain: KKEEAKKELLEKVKKLEEEGEKLLEEKTPKEARAKALEKGKEIMKEAEKAIKDPETKEAGKEAKKKAAEAMAKLYEKAAEKEAKE
B8: design_598_15ab41e9-cad4-4381-8935-81f74b313fe8_2011_dldesign_0_cycle1_af2pred (protein)
chain: KLEEYKKKIKEKAKEMGKSLDPEERKKLLEEIKKLAKEASKELGEKEEIEKFAAEEAHEGLEQASENRFKS
B9: design_598_15ab41e9-cad4-4381-8935-81f74b313fe8_2343_dldesign_0_cycle1_af2pred (protein)
chain: ASEELWKKAQEIATKAVAAAQARYAAEGKYEELDKDIDKIYELAVEAAKEGEEGLKKLEEMRKEAEEAAKKALEAA
B10: design_598_15ab41e9-cad4-4381-8935-81f74b313fe8_2441_dldesign_0_cycle1_af2pred (protein)
chain: AKEKAEELAKKAREGIERAERRVEEGKKKSKKDAAIYSYSAAELLDSVAAGIVKELLKEDPELGKKVAEEVEKAREEALKEAEKYES
B11: design_598_15ab41e9-cad4-4381-8935-81f74b313fe8_1541_dldesign_0_cycle1_af2pred (protein)
chain: AEQEKKDEEYKEKAKKGEELAKKAKERAEKNKDDKGVLGSQAELAEHIAKALKKAAEEASEEVKPELKAAAEKAKKVAKYAEELA
B12: design_598_15ab41e9-cad4-4381-8935-81f74b313fe8_2408_dldesign_0_cycle1_af2pred (protein)
chain: ELELLKERAELYERAAKAAEAGKLGAGIRLAAIAEDLIDLELGKKKEKELKASSREEALKILKKEAEKYKAKAKELA
B13: design_598_15ab41e9-cad4-4381-8935-81f74b313fe8_2059_dldesign_0_cycle1_af2pred (protein)
chain: GEKEELKEKAKKLKELAKKAVEKAKKAAEENPEAKPLAEKAKELAEEAIKLAEEGTKESLEKAAKILQELREVTAEAEFIARKG
B14: design_598_15ab41e9-cad4-4381-8935-81f74b313fe8_1691_dldesign_0_cycle1_af2pred (protein)
chain: DKEAEAKKIEAAAKKNAEAALADAEKAKEYAKAGDKSKAKQYSESAKIYLELAGTAAKKGAGYPTAPEIKKLYEDTKAKVEEILKEA
B15: design_598_15ab41e9-cad4-4381-8935-81f74b313fe8_2298_dldesign_0_cycle1_af2pred (protein)
chain: SKKAEQTLFRAEALGEAVTEAAEQLDPALGARVRERAKELIERAKKDGTLEAAEKALEEMRRLAEEVRAAIEAA
B16: design_598_15ab41e9-cad4-4381-8935-81f74b313fe8_1756_dldesign_0_cycle1_af2pred (protein)
chain: GFKEEAEKKMEKVLEEAKKASVKEAATIVREAYAELKGIGHLLEKKGKKEEGKFAEEVAKKVLEEGKKIVEEKAAA
B17: design_598_15ab41e9-cad4-4381-8935-81f74b313fe8_1476_dldesign_0_cycle1_af2pred (protein)
chain: SEEKKKEEEKKVKEAEKLAKKAKEAAKKGDVKTAKEYYEKAKKIAKEVKKEGSKELATKAANAAQEAYQAYREAEAKA
B18: design_598_15ab41e9-cad4-4381-8935-81f74b313fe8_1727_dldesign_0_cycle1_af2pred (protein)
chain: SAAQLAASAKGRLLAVADYARAKGISEEAAELAEKAAEADVATAAELAEKAAKLLEEAGDEKLAERARKAAEKLKKAAKE
B19: design_598_15ab41e9-cad4-4381-8935-81f74b313fe8_1668_dldesign_0_cycle1_af2pred (protein)
chain: KEKVKKELEESKKELEKTLEKIKELVSSLPEEEREALAKGLVDPKTALEAAKKIAEAVGKEGANAAQEAISERRAIEQYEKILE

VTCN1, Q7Z7D3, sequence (Q7Z7D3 whole entry): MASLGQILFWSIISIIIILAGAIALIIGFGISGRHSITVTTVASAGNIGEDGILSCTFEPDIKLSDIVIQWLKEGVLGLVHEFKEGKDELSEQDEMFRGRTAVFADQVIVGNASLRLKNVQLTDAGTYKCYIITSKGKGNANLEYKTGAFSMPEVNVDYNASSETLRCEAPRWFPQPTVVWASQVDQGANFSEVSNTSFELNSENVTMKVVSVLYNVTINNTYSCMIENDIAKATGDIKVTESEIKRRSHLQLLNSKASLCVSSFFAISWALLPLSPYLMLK

The assay addresses VTCN1, Q7Z7D3.
In the case of B1, the “binding in a display sort” value was “not found (inactive)”.

Take B2: the “binding in a display sort” value is “not found (inactive)”. As for B3, the “binding in a display sort” value was “not found (inactive)”. As for B4, the “binding in a display sort” value was “not found (inactive)”. For B5, the “binding in a display sort” value is “not found (inactive)”.

Regarding B6, the “binding in a display sort” value is “not found (inactive)”. Consider B7, for which the “binding in a display sort” value is “not found (inactive)”.

For the molecule B8, the “binding in a display sort” value was “not found (inactive)”. Take B9: the “binding in a display sort” value was “not found (inactive)”. Regarding B10, the “binding in a display sort” value is “not found (inactive)”. Regarding B11, the “binding in a display sort” value is “not found (inactive)”. As for B12, the “binding in a display sort” value is “not found (inactive)”. B13: the “binding in a display sort” value was “not found (inactive)”. As for B14, the “binding in a display sort” value is “not found (inactive)”. With B15, the “binding in a display sort” value was “not found (inactive)”. On to B16, for which the “binding in a display sort” value was “not found (inactive)”.

On to B17, for which the “binding in a display sort” value is “not found (inactive)”. Take B18: the “binding in a display sort” value was “not found (inactive)”. With B19, the “binding in a display sort” value was “not found (inactive)”.
